Results filed as inconclusive are left out. Entries that show only a call come without a potency. Values without a mark were called inactive. The source made the active and inactive calls. Unless noted, the call rests on the fitted dose curve; in most records, active means well fitted curve in the direction sought with a large enough effect in the repeat runs; inconclusive means weak or mixed curves; inactive means no such curve, though single readings can be large; an effect the other way counts as inactive or inconclusive.
Assays:
[1] = qHTS assay to identify small molecule antagonists of the thyroid receptor (TR) signaling pathway - cell viability counter screen (AID 743064); further: nearly all actives have a fitted effect of over 50% in size; further: potency means the concentration at half of the fitted maximal effect
In short: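 Fluorescence from CellTiter-Fluor, added after 23.5 h exposure at 37 °C, reported viability of GH3.TRE-Luc cells co-treated with compound and 1 nM T3. Measured in the same wells as the luciferase TR readout.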

[2] = qHTS assay to identify small molecule antagonists of the thyroid receptor (TR) signaling pathway (AID 743065); further: nearly all actives have a fitted effect of over 55% in size; further: potency means the concentration at half of the fitted maximal effect
In short: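 GH3.TRE-Luc rat pituitary cells (two TREs driving luciferase) were dosed with compound, then stimulated with 1 nM T3 (final) for 23.5 h at 37 C. ONE-Glo luminescence was the read-out, with CellTiter-Fluor fluorescence as the cytotoxicity counter-screen.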

[3] = system: thyroid hormone receptor (rat, GH3 cells); assay: qHTS assay to identify small molecule agonists of the thyroid receptor (TR) signaling pathway (AID 743066; calls by dose curve)
[4] = biological target: Estrogen receptor (Homo sapiens) (UniProt P03372); assay: qHTS assay to identify small molecule antagonists of the estrogen receptor alpha (ER-alpha) signaling pathway (AID 743069; active means well fitted curve in the direction sought with a large enough effect in the signal ratio in the repeat runs, not every such curve was filed as active; the % refers to the signal ratio)
Chain of Estrogen receptor (Homo sapiens) (P03372 whole entry, looked up): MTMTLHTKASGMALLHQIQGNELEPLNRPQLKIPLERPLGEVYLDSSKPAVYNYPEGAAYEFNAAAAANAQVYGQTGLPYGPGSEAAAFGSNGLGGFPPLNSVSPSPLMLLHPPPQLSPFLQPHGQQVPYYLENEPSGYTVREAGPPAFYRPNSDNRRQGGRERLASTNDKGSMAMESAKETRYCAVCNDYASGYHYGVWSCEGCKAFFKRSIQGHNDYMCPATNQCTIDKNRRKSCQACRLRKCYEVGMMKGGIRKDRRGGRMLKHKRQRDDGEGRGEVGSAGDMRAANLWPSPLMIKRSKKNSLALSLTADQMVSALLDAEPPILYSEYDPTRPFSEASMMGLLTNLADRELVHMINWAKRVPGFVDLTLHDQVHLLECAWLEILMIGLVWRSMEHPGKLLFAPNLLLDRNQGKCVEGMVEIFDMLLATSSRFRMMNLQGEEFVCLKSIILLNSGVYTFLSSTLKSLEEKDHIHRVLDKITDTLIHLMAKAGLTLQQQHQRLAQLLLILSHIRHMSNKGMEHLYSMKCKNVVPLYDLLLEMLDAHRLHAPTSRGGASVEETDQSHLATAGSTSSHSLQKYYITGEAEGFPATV
In short: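 Beta-lactamase FRET fluorescence is read after 2 hr at room temperature with LiveBLAzer B/G substrate. Before that, ER-alpha-bla HEK293 cells sit 4 hr after plating, then receive compound plus 17beta-estradiol and incubate 18 hr at 37C.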

[5] = qHTS assay to identify small molecule antagonists of the estrogen receptor alpha (ER-alpha) signaling pathway - cell viability counter screen (AID 743074; calls by dose curve;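 further: HEK293 cells carrying ER-alpha-UAS-bla reporter stimulated with 17beta-estradiol; nearly all actives have a fitted effect of over 45% in size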)
[6] = biological target: Estrogen receptor (Homo sapiens) (UniProt P03372); assay: qHTS assay to identify small molecule agonists of the estrogen receptor alpha (ER-alpha) signaling pathway (AID 743075; calls by dose curve;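 further: HEK293 GripTite cells with ER-alpha and UAS-driven beta-lactamase reporter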; further: potency means the concentration at half of the fitted maximal effect)
[7] = qHTS assay to identify small molecule antagonists of the estrogen receptor alpha (ER-alpha) signaling pathway using the BG1 cell line (AID 743080; calls by dose curve;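 further: BG1 cells stimulated with 17beta-estradiol alongside compound; nearly all actives have a fitted effect of over 25% in size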; further: potency means the concentration at half of the fitted maximal effect)
In short: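 After 5 days in phenol-red-free 10% charcoal-stripped FBS medium, BG1-Luc-4E2 cells were seeded, left 24 h at 37 C, co-treated with compounds and 17beta-estradiol for 21.5 h, then assayed for viability and luciferase.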

[8] = qHTS assay to identify small molecule antagonists of the estrogen receptor alpha (ER-alpha) signaling pathway using the BG1 cell line - cell viability counter screen (AID 743081);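 further: compound given together with 17beta-estradiol as the ER stimulus; nearly all actives have a fitted effect of over 45% in size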
[9] = biological target: Aromatase (Homo sapiens) (UniProt P11511); assay: qHTS assay to identify aromatase inhibitors (AID 743083); further: nearly all actives have a fitted effect of over 55% in size
Chain of Aromatase (Homo sapiens) (P11511 whole entry, looked up): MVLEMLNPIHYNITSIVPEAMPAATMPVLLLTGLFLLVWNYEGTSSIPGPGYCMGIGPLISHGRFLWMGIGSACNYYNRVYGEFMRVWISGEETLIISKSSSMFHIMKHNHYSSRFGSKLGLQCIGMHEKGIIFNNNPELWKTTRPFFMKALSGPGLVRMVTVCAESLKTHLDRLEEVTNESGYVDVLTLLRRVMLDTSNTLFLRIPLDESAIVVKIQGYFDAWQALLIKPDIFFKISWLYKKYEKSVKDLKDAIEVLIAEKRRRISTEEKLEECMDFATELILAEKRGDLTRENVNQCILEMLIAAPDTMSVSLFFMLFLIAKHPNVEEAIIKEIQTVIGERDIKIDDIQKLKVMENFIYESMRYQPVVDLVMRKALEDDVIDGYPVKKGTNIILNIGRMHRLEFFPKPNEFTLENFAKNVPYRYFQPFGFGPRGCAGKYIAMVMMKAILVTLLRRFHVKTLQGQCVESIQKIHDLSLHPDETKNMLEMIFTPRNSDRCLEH

[10] = biological target: Estrogen receptor (Homo sapiens) (UniProt P03372); assay: qHTS assay to identify small molecule agonists of the estrogen receptor alpha (ER-alpha) signaling pathway using the BG1 cell line (AID 743079); settings: BG1Luc4E2 cells, ERE-luciferase agonist, 22 h; further: nearly all actives have a fitted effect of over 20% in size; further: potency means the concentration at half of the fitted maximal effect

| Structure (SMILES) | Potency [1] | Potency [2] | Potency [3] | Potency [4] | outcome [5] | Potency [6] | Potency [7] | Potency [8] | Potency [9] | activation ([10]; at 70.3 µM (top of the series)) [%] | Potency [10] | activation ([10]; at 95 µM (top of the series)) [%] |
| --- | --- | --- | --- | --- | --- | --- | --- | --- | --- | --- | --- | --- |
| OC(c1ccc(F)cc1)(c1cncnc1)c1ccccc1Cl (stereo not given) | inactive | inactive | inactive | inactive | inactive | 49 µM [activator] (active) | inactive | inactive |  |  |  |  |
| COC(=O)c1ccccc1S(=O)(=O)NC(=O)N(C)c1nc(C)nc(OC)n1 | inactive | inactive | inactive | inactive | inactive | inactive | inactive | inactive | inactive |  |  |  |
| CCCCCCI | inactive | inactive | inactive | inactive | inactive | inactive | inactive | inactive | inactive | 1.45 |  |  |
| COc1ncc(F)c2nc(S(=O)(=O)Nc3c(F)cccc3F)nn12 | inactive | inactive | inactive | inactive | inactive | inactive | inactive | inactive | inactive | -3.47 |  |  |
| O=C(N[C@H]1CN2CCC1CC2)c1cc2ccoc2cn1 | inactive | inactive | inactive | inactive | inactive | inactive | inactive | inactive | inactive | -3.48 |  |  |
| CCN(CC)C(C)C(=O)c1ccccc1 (stereo not given) | inactive | inactive | inactive | inactive | inactive | inactive | inactive | inactive | inactive | 0.375 |  |  |
| CCN(Cc1ccc(Cl)nc1)/C(=C/[N+](=O)[O-])NC | inactive | inactive | inactive | inactive | inactive | inactive | inactive | inactive | inactive | 1.15 |  |  |
| CCOP(=S)(OCC)Oc1cc(-c2ccccc2)on1 | inactive | inactive | inactive | inactive | inactive | inactive |  | inactive | inactive |  | 68.6 µM (active) |  |
| Cc1ncsc1CCCl | inactive | inactive | inactive | inactive | inactive | inactive | inactive |  | inactive | 1.72 |  |  |
| C[N+](=O)[O-] | inactive | inactive | inactive | inactive | inactive | inactive | inactive | inactive | inactive | 0.916 |  |  |
| O=C1OC(c2ccc(O)c(S(=O)(=O)O)c2)(c2ccc(O)c(S(=O)(=O)O)c2)c2c(Br)c(Br)c(Br)c(Br)c21 | inactive | inactive | inactive | inactive | inactive | inactive | inactive |  | inactive | -0.304 |  |  |
| c1coc(-c2nc3ccccc3[nH]2)c1 | inactive | inactive | inactive | inactive | inactive |  |  | inactive | inactive |  | 30.6 µM (active) |  |
| CCC(=O)c1ccccc1 | inactive | inactive | inactive | inactive | inactive | inactive | inactive | inactive | inactive | -1.07 |  |  |
| CC1(C)C(=O)NC(=O)NC1=O | inactive | inactive | inactive | inactive |  | inactive | inactive | inactive | inactive | -7.44 |  |  |
| CCCCc1c(C)nc(NCC)[nH]c1=O | inactive | inactive | inactive | inactive | inactive | inactive | inactive | inactive | inactive | 0.176 |  |  |
| C=CC1CC=CCC1 (stereo not given) | inactive | inactive | inactive | inactive | inactive | inactive | inactive | inactive | inactive | 11 |  |  |
| CC1(C)CON(Cc2ccccc2Cl)C1=O | inactive | inactive | inactive | inactive | inactive | inactive | inactive | inactive | inactive |  |  |  |
| CCC/C(=N\OCC)C1=C(O)CC(CC(C)SCC)CC1=O (stereo not given) | inactive | inactive | inactive | inactive | inactive | inactive | inactive | inactive | inactive |  |  | -1.67 |
| CC(=O)CC(c1ccc(Cl)cc1)c1c(O)c2ccccc2oc1=O (stereo not given) | inactive | inactive | inactive | inactive | inactive | inactive | inactive | inactive | inactive |  |  | -6.05 |
| O=C1c2ccccc2C(=O)c2ccccc21 | inactive | inactive | inactive | inactive | inactive | inactive |  |  | inactive |  |  |  |
| NC(=O)c1cc([N+](=O)[O-])cc([N+](=O)[O-])c1 | inactive | inactive | inactive | inactive | inactive | inactive | inactive | inactive | inactive |  |  |  |
| CC(=O)C(Cl)Cl | inactive | inactive | inactive | inactive | inactive | inactive | inactive | inactive | inactive |  |  | 0.96 |
| Nc1cc(Cl)ccc1O | 23.5 µM (active) | 59.1 µM (active) | inactive | inactive |  | inactive | 7.45 µM (active) | inactive | inactive | -2.11 |  |  |
| CN/C(=N\[N+](=O)[O-])NCC1CCOC1 (stereo not given) | inactive | inactive | inactive |  | inactive |  |  | inactive | inactive |  |  |  |
| CNC(=O)Oc1ccccc1C1OCCO1 | inactive | inactive | inactive | inactive |  | inactive | inactive | inactive | inactive | -9.73 |  |  |
